Data on 2 compounds can be found in PubChem BioAssay AID743314 (Broad Institute, 2014).

Results with a measured potency or affinity are listed apart. Results filed as inconclusive are left out. Calls of active or inactive are those of the source.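 How the source made its calls: active means fitted half-maximal concentration no higher than twice the top tested dose, in every repeat run; inconclusive means repeat runs disagree, poor fit, or flat partial inhibition; inactive means the rest.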

The assay has as its target Endoplasmic reticulum aminopeptidase 1 (Homo sapiens) (UniProt Q9NZ08). The assay can be described thus: inhibition of human ERAP1 enzyme activity – biochemical, cherry-pick, set 2, plate reader, dose response (AID 743314).

Chain of Endoplasmic reticulum aminopeptidase 1 (Homo sapiens) (Q9NZ08 whole entry, looked up): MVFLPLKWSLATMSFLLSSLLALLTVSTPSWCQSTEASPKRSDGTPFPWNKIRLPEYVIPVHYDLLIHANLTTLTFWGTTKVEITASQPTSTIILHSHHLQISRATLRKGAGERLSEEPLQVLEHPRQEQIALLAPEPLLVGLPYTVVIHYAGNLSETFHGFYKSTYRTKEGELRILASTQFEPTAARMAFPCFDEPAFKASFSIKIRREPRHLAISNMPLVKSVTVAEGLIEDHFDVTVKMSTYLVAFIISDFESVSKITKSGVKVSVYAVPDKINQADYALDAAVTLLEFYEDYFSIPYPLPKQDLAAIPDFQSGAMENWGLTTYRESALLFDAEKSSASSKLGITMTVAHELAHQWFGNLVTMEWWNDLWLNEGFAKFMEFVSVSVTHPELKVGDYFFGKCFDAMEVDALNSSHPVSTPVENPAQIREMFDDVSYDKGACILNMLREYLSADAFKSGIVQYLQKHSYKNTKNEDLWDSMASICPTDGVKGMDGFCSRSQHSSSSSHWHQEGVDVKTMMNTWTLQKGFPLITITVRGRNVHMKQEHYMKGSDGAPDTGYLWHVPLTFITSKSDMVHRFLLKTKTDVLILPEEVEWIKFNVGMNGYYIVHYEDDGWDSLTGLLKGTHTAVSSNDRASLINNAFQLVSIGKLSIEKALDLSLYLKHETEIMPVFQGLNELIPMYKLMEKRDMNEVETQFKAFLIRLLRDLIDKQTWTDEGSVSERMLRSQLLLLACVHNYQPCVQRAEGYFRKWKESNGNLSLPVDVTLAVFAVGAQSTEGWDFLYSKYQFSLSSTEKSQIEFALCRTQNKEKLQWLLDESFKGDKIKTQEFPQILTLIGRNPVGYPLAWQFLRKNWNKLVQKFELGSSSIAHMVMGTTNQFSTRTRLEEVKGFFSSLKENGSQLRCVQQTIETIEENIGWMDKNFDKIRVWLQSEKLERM

For the compound `Cc1cc(=O)oc2cc(OCC(=O)N3CCN(C(C)c4ccccc4)CC3)c(Cl)cc12` (configuration not stated), the result was inactive. Turning to `Cc1cc(OCC(=O)NC(Cc2ccc(Cl)cc2)C(=O)O)c2c3c(c(=O)oc2c1)CCCC3` (configuration not stated), the compound was classed as inactive.
